# A selection: hits, their analogues and other compounds. The true share with any hit is near 4.3%.
# esBAF inh = blocks esBAF chromatin remodeling in mouse ES cells; AID 602393; 350,000 tested, 2% active; Bmi1-luciferase knock-in reporter, 24 h; 100% = twice the neutral-well signal; reporter increase, % at 12.5 µM; in the data active = activation above about 40%; inconclusive = no clear call, values can overlap the other calls;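 also: 0% = median of the plate's neutral control wells and 100% = double that signal; a rise in the Bmi1 reporter signal indicates esBAF inhibition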
# Wnt bcat act = activates Wnt/beta-catenin signaling in a reporter cell assay. activator, plate reader. activation, % at 9.35 µM. 300,000 tested, 1.2% active. AID 743398; in the data active = activation above about 30%, passing the limit was not always enough; inconclusive = no clear call, values can overlap the other calls;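 also: 0% = neutral control wells and 100% = positive control wells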
# SMARCA2 activ = activators of SMARCA2 function; AID 652017; activation, % at 9.1 µM; 370,000 tested, 1% active; MG213 cells, MMTV-luciferase reporter, dexamethasone, overnight; in the data active = activation above about 7.8%;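 also: 0% = vehicle wells and 100% = reference activator wells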
# MITF act = MITF TRPM1 promoter activation in melanoma cells. AID 588334. activation, % at 12.5 µM. SK-MEL-5 TRPM1-promoter luciferase, 24 h; % of positive control, neutral wells = 0. 300,000 tested, 0.75% active;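 active = mean activation of at least 80% with every replicate also reaching 80%; inconclusive = mean reaches 80% but some replicate falls short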;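 also: 0% = neutral control wells and 100% = parthenolide positive control wells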
# FGF22 binding = binders of recombinant human FGF22 by thermal shift; Q9HCT0; SYPRO orange fluorescence; percent of sucrose octasulfate shift, DMSO zero; activity (Tm shift, normalised), % at 9.99 µM; 340,000 tested, 1.5% active;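 active = mean Tm shift, scaled 0 neutral to 100 positive control, at about 1.3% or above, every replicate too, limit read from the data; inconclusive = no clear call, values can overlap the other calls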
# Target sequence (Q9HCT0 whole entry, looked up): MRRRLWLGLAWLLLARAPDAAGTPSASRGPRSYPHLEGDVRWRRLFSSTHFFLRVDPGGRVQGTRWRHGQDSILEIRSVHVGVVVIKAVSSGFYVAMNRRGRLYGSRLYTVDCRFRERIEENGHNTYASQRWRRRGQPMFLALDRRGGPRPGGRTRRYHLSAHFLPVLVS
# MLL AF4-AF9 inh = MLL-AF4/AF9 protein interaction inhibition | inhibition, % at 10 µM | P42568 | AlphaScreen, biotin-AF4 peptide binding to FLAG-AF9 | AID 651704 | 350,000 tested, 0.47% active;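 active = every replicate reaching a set inhibition limit, whatever the replicate mean, cut at about 25% in these data; inconclusive = mean inhibition reaches that limit but some replicates miss it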;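 also: 0% = plate neutral control median and 100% = total signal loss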
# An asterisk follows results filed as active; ? = inconclusive; / = not tested or not shown.
SMILES,esBAF inh,Wnt bcat act,SMARCA2 activ,MITF act,FGF22 binding,MLL AF4-AF9 inh
COc1ccc2c3c([nH]c2c1)[C@@H](CO)N(C(=O)Nc1ccccc1F)CC31CN(C(=O)c2ccccc2F)C1,/,/,/,/,-0.3,1.2
C[C@@H]1CN([C@@H](C)CO)C(=O)Cc2cc(NS(=O)(=O)c3cccs3)ccc2O[C@H]1CN(C)S(C)(=O)=O,-1.5,/,/,/,-0.1,-1.6
CN(C)CCCn1c(=O)n(C2CCCCC2)c(=O)c2c3c(sc21)CCCCC3,-43.0,3.6,-5.2,2.0,-0.3,27.8*
CC(C)c1cn(CC[C@H]2CC[C@H](NS(=O)(=O)Cc3ccccc3)[C@@H](CO)O2)nn1,-3.2,/,/,/,0.1,-2.7
COCC#Cc1cnc2c(c1)C(=O)N([C@H](C)CO)C[C@H](C)[C@H](CN(C)Cc1ccccc1F)O2,1.6,/,/,/,-0.2,-3.4
CCN1CCN(c2ccc(NC(=O)c3cccc(N4CCCC4=O)c3)cc2)CC1,60.2*,20.9,5.0,5.0,41.3,3.0
O=C(Nc1ccc(F)cc1)Nc1ccccc1F,74.4*,-5.0,3.8,54.9,0.1,-1.9
Cc1ccccc1Nc1c(-c2ccc(N3CCOCC3)cc2)nc2cnccn12,55.8*,33.1*,3.5,35.8,0.0,4.8
CC(C)c1ccc(Nc2nc(N3CCOCC3)nc(N3CCOCC3)n2)cc1,-5.4,-2.6,-2.2,/,1.6*,-0.9
CCCCOC(=O)Nc1ccc(C(=O)OC)cc1,78.6*,52.7*,1.6,63.5,/,/
Nc1ncccc1OCc1ccc(Cl)c(Cl)c1,/,46.9*,2.2,/,-0.2,3.7
CCOC(=O)c1cnc(-c2ccccc2)nc1N1CC(C)OC(C)C1 (stereo unspecified),/,-0.3,-2.1,0.6,43.3*,1.1
COc1cc(/C=N/Nc2snc(SC)c2C#N)cc(OC)c1OC,0.5,-1.1,-3.7,-8.3,/,/
C[C@H](CO)N1C[C@H](C)[C@@H](CN(C)C(=O)Nc2ccc(F)cc2)Oc2ccc(NS(=O)(=O)c3cccs3)cc2C1=O,-0.5,/,/,/,0.0,-2.4
O=C(O)/C=C/c1ccc(S(=O)(=O)Nc2ccc(OCc3ccccc3)cc2)cc1,1.8,-1.6,5.1,-1.2,-0.1,-2.0
CCOc1ccc(NC(=O)NC2CCCCCCC2)cc1,59.0*,-0.4,1.4,77.1,0.1,-3.7
CCOc1ccc(-c2noc(-c3csc([C@@H]4C[C@H](O)[C@@H](CO)O4)n3)n2)cc1,80.8*,-1.5,0.3,/,-0.3,0.7
COC(=O)C1CCN(C(=O)C2CC(=O)N(c3ccc(OC)cc3)C2c2ccc(OC)cc2)CC1 (stereo unspecified),/,/,-0.1,/,/,/
Cc1ccccc1NC(=O)c1cc2ccccn2n1,/,59.2*,4.0,62.4,0.2,-111.5
CC(=O)NCCNc1nc(NC(C)C)nc2cc(-c3ccccc3)sc12,-5.7,-2.2,-1.7,/,0.3,9.0
CCC(=O)Nc1ccc2c(c1)C(=O)N(C)[C@H]1CC[C@@H](CC(=O)NCc3ccccc3)O[C@H]1CO2,4.9,/,/,/,0.0,1.3
O=c1[nH]cnc2c1nnn2C1OC(CO)C(O)C1O (stereo unspecified),71.2*,-0.9,5.4,/,0.0,1.8
OC[C@H]1O[C@@H](c2nc(-c3ccc(Br)cc3)no2)C[C@@H]1O,29.7,26.7,2.1,/,-0.3,0.3
O=C(Oc1ccc(-c2cnc3ccccc3n2)cc1)c1ccco1,7.8,68.6*,5.0,?,/,/
CCN1CCN(C(=O)c2ccc(-c3nc4ccccc4s3)s2)CC1,35.8,49.2*,5.3,30.7,0.5,5.1
SMILES,esBAF inh,Wnt bcat act,SMARCA2 activ,MITF act,FGF22 binding,MLL AF4-AF9 inh
Nc1nc2ccccc2cc1-c1cccs1,?,20.1,3.8,90.2*,0.1,-2.9
C[C@@H]1CN([C@H](C)CO)C(=O)c2cc(NC(=O)C3CCCCC3)ccc2O[C@@H](C)CCCCO[C@@H]1CN(C)S(=O)(=O)c1ccc(Cl)cc1,3.6,/,/,/,/,-1.1
Cc1nc(C)c(C(=O)Nc2cccc(F)c2)s1,2.8,2.4,1.4,-5.4,-0.3,3.2
C[C@@H]1CN([C@@H](C)CO)C(=O)c2cc(NS(C)(=O)=O)ccc2O[C@H]1CN(C)Cc1ccc(C(F)(F)F)cc1,-7.0,/,/,/,0.4,-5.8
O=C(O)/C=C/C(=O)Nc1ccc2c(c1)C(=O)c1ccccc1C2=O,/,50.4*,4.8,18.2,0.1,/
CCCN1CCC(=NNC(=O)c2ccc(Br)o2)CC1,3.9,1.8,4.1,-3.7,0.2,0.8
Cc1ccc(-c2cc3ccccc3nc2N)cc1,46.9*,20.2,-1.3,/,0.1,0.7
O=C1SC(SC(=Nc2ccccc2)Nc2ccccc2)C(=O)N1c1ccccc1 (stereo unspecified),/,48.5*,-0.9,35.7,0.1,0.7
O=C1NC(=O)/C(=C/c2ccc(O)cc2)S1,/,?,-0.5,26.6,0.1,1.0
Nc1nc2ccccc2n1C(=O)c1ccccc1,/,-5.2,6.4,-1.1,43.0*,0.6
C[C@@H]1CN([C@@H](C)CO)C(=O)c2cc(C#CCN(C)C)cnc2O[C@@H]1CN(C)C(=O)NC1CCCCC1,-3.8,/,/,/,-0.2,-0.2
N/C(=N\OC(=O)C12CC3CC(CC(C3)C1)C2)c1ccccn1,75.4*,/,2.0,97.8*,/,/
CN1CCN(C(=O)C[C@@H]2C=C[C@@H](NC(=O)c3ccc4c(c3)OCO4)[C@H](CO)O2)CC1,3.4,/,/,/,1.0,-11.4
Nc1ccc(N2CCN(c3ccc(F)cc3)CC2)cc1,/,12.4,0.2,11.4,0.0,12.0
CCOc1ccc(C(=O)CC(Sc2ccc(C)cc2)C(=O)O)cc1 (stereo unspecified),-3.6,-0.5,3.9,1.9,0.1,-4.5
O=c1[nH]c(-c2ccncc2)nc2ccccc12,1.3,-8.0,-0.3,-11.5,/,/
CCNC(=O)C[C@H]1CC[C@H]2[C@H](COc3ccc(NC(=O)C4CCOCC4)cc3C(=O)N2C)O1,9.1,/,/,/,0.1,-0.2
CC(=O)c1ccc(S(=O)(=O)N(C)CC(=O)Nc2cc(C)on2)cc1,/,-1.1,-1.1,2.7,0.2,0.3
O=C(NNC(=S)Nc1ccccc1)c1ccc(O)cc1,77.8*,56.7*,5.8,?,0.4,-52.4
CO[C@@H]1CN(C)C(=O)c2cc(NC(C)=O)ccc2OC[C@@H](C)N(C(=O)c2ccccc2)C[C@@H]1C,-2.0,/,/,/,0.0,-0.6
CCCC#Cc1cnc2c(c1)C(=O)N([C@H](C)CO)C[C@@H](C)[C@H](CN(C)C(=O)NCCC)O2,3.3,/,/,/,-0.5,-2.4
C[C@@H]1CCCCO[C@@H](CN(C)Cc2ccc(Cl)c(Cl)c2)[C@H](C)CN([C@H](C)CO)C(=O)c2cc(N(C)C)ccc2O1,4.6,/,/,/,-1.0,60.7*
CC(=O)N[C@H]1C[C@@H]2O[C@H](CO)CC[C@@H]2O[C@@H]1CCc1ccc(C#CC2(O)CCCC2)cc1,/,/,/,/,/,-8.2
Cn1cccc1-c1nc2ccc(NC(=O)c3cccs3)cc2[nH]1,64.4*,21.6,-0.6,55.2,/,/
COc1ccc(C(=O)OCC(=O)c2ccc[nH]2)cc1,51.3*,26.0,-1.8,76.5,-0.3,-2.1

# Screening results deposited in PubChem by several laboratories.
